In all, about 68,000 compounds went through this assay and about 2,700 (4%) showed an effect of 50% or more. What follows is part of a selection rich in strong results, with near analogues and random picks from the rest.

In the test the test system is Plasmodium berghei. The experiment in a line: Screen against P. berghei liver stage (PbLuc), transformed with Luciferase, at 2uM. As to conditions: tested at 2 uM. The test is classed as functional, HepG2.
On to `Cc1c[nH]c(C2CCCN(Cc3ccccc3C(=O)O)C2)n1` (centres undefined), for which the INHIBITION is recorded as -2.35%.

On to `NC(=O)NC(=O)C(c1ccccc1)N1CCN(Cc2ccccc2)CC1` (centres undefined), for which the INHIBITION was 16.8%.

`NC(=O)c1cc2c(nc1N)CCN(C(=O)C1CCCCC1)C2`: the INHIBITION is listed as 6.97%.

Regarding `CN1CC(=O)N(c2ccccc2)CC12CCN(CC1CC1)C2` (centres undefined), the INHIBITION is -8.23%.

For the molecule `COc1c(C2CCCN2C(=O)c2csc(C3CC3)n2)c(C)nn1C` (centres undefined), the INHIBITION stood at 15.13%.

For `Cc1nc(N2CCN3CCCCC3C2)nc2cc(S(C)(=O)=O)ccc12` (centres undefined), the INHIBITION was -15.11%.

As for `Cc1cccc(CN2CCN(c3nc(CO)cs3)CC2)c1`, the INHIBITION is listed as 86.36%.

As to `CNc1ccccc1C(=O)N(C)CCc1ccccc1`, the INHIBITION was -88.87%.

Turning to `CCCN(CCc1ccccn1)C(=O)CCc1cnn(C)c1`, the INHIBITION was -46.85%.

Take `COc1ccc(C)cc1-n1c(COC(C)C)n[nH]c1=O`: the INHIBITION is given as -19.78%.

In the case of `Cc1cc(Cl)ccc1C(=O)N1C[C@H](C2CC2)[C@@H](N)C1`, the INHIBITION was found to be 60.42%.

Turning to `O=C(c1ccc(F)cc1)N1CCC2(CCCN2CC2CC2)CC1`, the INHIBITION turned out to be -38.96%.

On to `CCCN1CCCC2(CCN(S(=O)(=O)c3cccnc3)C2)C1=O` (centres undefined), for which the INHIBITION is recorded as 11.9%.

In the case of `Cn1ccnc1CN(Cc1cccnc1)CC1CCCO1` (centres undefined), the INHIBITION is reported as 41.82%.

For `CCn1cc(C(=O)NCC(OC)c2cccc(Cl)c2)cn1` (centres undefined), the INHIBITION was 55.73%.

Take `CC(C)COC1CCN(C(=O)c2ccc(C(F)(F)F)[nH]c2=O)CC1`: the INHIBITION is on record as -24.73%.

For `CCOC(=O)c1sc2ccsc2c1CNC(=O)CCOC`, the INHIBITION was 27.47%.

Turning to `O=C(Cc1ccccn1)N1CCc2c(O)nc(-c3cnccn3)nc2C1`, the INHIBITION amounted to 56.57%.

As to `CC(C)Oc1ncc(C(=O)N2CCC(NC(=O)C3CC3)CC2)cc1Cl`, the INHIBITION was found to be -58.69%.

As for `CNC(=O)C1CCN(Cc2nc(-c3ccc(SC)cc3)oc2C)C1` (centres undefined), the INHIBITION worked out at 13.94%.

Consider `Cc1[nH]c2c(C)ccc(C)c2c1CC(=O)NCC(O)c1cccnc1` (centres undefined), for which the INHIBITION was 31.65%.

On to `c1ccc(Oc2cccc(OC34CCCN(CC3)C4)c2)cc1` (centres undefined), for which the INHIBITION is given as 43.72%.

Consider `Cc1ccc2[nH]c(CN(C)c3cc(CN)nc(C)n3)nc2c1`, for which the INHIBITION is reported as 60.18%.

`Brc1cnc(NCCCOCC2CCOC2)nc1` (centres undefined): the INHIBITION is 20.3%.

For `CSCCCN1CCCC1c1noc(C(C)C)n1` (centres undefined), the INHIBITION is listed as 5.05%.

With `Cn1cc(CNC2CCc3ncnn3C2)c(-c2cccnc2)n1` (centres undefined), the INHIBITION is listed as 13.53%.

In the case of `CCc1nc(C(=O)N2CCN(CC)CC2)nn1-c1ccccc1Cl`, the INHIBITION is recorded as 13.24%.

On to `N#Cc1ccc(OC2CCN(C(=O)c3ccc(Br)o3)CC2)nc1`, for which the INHIBITION was -2.43%.

For the molecule `CCn1cnnc1CNC(=O)N1CCOCC1`, the INHIBITION is 27.31%.

As for `COCc1nnc(C(=O)N(C)Cc2ccc(OC)cc2)o1`, the INHIBITION is listed as 14.55%.

Regarding `CC(C)(C)Nc1nc(-c2cccnc2)c(-c2ccnc(NCCO)n2)s1`, the INHIBITION turned out to be -31.71%.

For `COC(=O)c1ccc(S(=O)(=O)N(C)CC(N)=O)c(Cl)c1`, the INHIBITION is listed as -3.54%.

Take `OCc1csc(N2CCCN(Cc3ccc(F)cc3)CC2)n1`: the INHIBITION was 36.28%.

`CCn1cc(C(=O)N2CCCC(c3nccs3)C2)cn1` (centres undefined): the INHIBITION stood at 2.6%.

In the case of `N#Cc1cccnc1NCc1cccc(C(=O)NCC2CCCCO2)c1` (centres undefined), the INHIBITION was 27.85%.

With `Cc1nnc(SCC(=O)c2cc3c(cc2Cl)NC(=O)C3)s1`, the INHIBITION amounted to -21.29%.

In the case of `CC(c1ccc(F)cc1)N1CCN(Cc2nccn2C)CC1` (centres undefined), the INHIBITION was 5.09%.

Consider `Cc1cnn(CC2CN(c3nnc(C)c(C)c3C#N)CCO2)c1` (centres undefined), for which the INHIBITION is reported as 54.2%.

With `O=C(N1CCCC1)N1CCC[C@]2(C[C@@H](OCc3ccncc3)CO2)C1`, the INHIBITION is on record as -12.23%.

For the molecule `Cn1cc(CN2C[C@@H]3COC[C@]3(CNC(=O)c3ccsc3)C2)cn1`, the INHIBITION is 9.79%.

Consider `CO[C@H]1CCN(C(=O)c2cc(C)on2)[C@H]1Cc1ccncc1`, for which the INHIBITION was -11.88%.

On to `CC(C(=O)N1CCN(Cc2ccc3c(c2)OCO3)CC1)n1ccnc1` (centres undefined), for which the INHIBITION is 17.98%.

Consider `Cn1nccc1CN1CCOC(c2cccc(Nc3ccccn3)n2)C1` (centres undefined), for which the INHIBITION is -88.78%.

Turning to `Cc1c(C(=O)N2CC(=O)N(C)C2)nnn1-c1cccc2cccnc12`, the INHIBITION was 57.5%.

As for `CCSCc1ccnc(NC(=O)C2CCOC2)c1` (centres undefined), the INHIBITION stood at 51.27%.

With `COCC1CN(Cc2ccc(OC)cc2)Cc2nn(C)cc21` (centres undefined), the INHIBITION was -62.13%.

Consider `O=C(O)CN1CCC2(CCc3ccccc32)CC1`, for which the INHIBITION is -2.19%.

As to `Cc1cnn(CC2CCCCN2CC(=O)NCc2ccccn2)c1` (centres undefined), the INHIBITION is 16.6%.

As for `CCCc1cc(=O)[nH]c(-c2ccccc2CN(C)CCC(C)C)n1`, the INHIBITION is reported as -4.05%.

In the case of `Cc1cc(C)nc(NC2CCOC3(CCCC3)C2)n1` (centres undefined), the INHIBITION is 10.23%.

Take `Cc1ccc(-c2ncc(C(=O)N3CCCC(CCN)C3)c(O)n2)cc1` (centres undefined): the INHIBITION is recorded as 41.07%.

On to `COCc1ccccc1NC(=O)c1ccoc1`, for which the INHIBITION was found to be -38.36%.

Turning to `CCn1cnnc1C1CCN(C(=O)c2cccc(C)c2C)CC1`, the INHIBITION came out at 1.02%.

As to `Cn1cc(-c2nc(CN3CCN(CCO)CC3)cs2)cn1`, the INHIBITION turned out to be 53.03%.

With `CCCNC(=O)c1cc2c(c3ccccc3n2C)n1C(=O)N(C)C`, the INHIBITION is recorded as -15.3%.

Take `O=C(NC1CC1)[C@@H]1CCO[C@@H]2CCN(Cc3ccco3)C[C@H]21`: the INHIBITION is given as 46.73%.

`NC(=O)C1CCN(C(=O)NCc2ccccc2-n2cccn2)C1` (centres undefined): the INHIBITION is listed as 32.41%.

On to `O=C(CCOc1ccc(F)cc1)N1CCCC1Cn1cccn1` (centres undefined), for which the INHIBITION is reported as 70.27%.

For `CN(CCOCC1CC1)C(=O)Nc1ccc(C#N)c(Cl)c1`, the INHIBITION is recorded as -47.52%.

With `Cn1cc(N2C(=O)CC[C@@H]3[C@H]2CCN3CCc2ccccc2)cn1`, the INHIBITION is recorded as -18.2%.

For `CCn1nc(C)c(CN(CCOC)C(=O)c2cnc(C)nc2O)c1C`, the INHIBITION worked out at 48.68%.

Consider `Cc1cccc(N2CCC3(CCCN3Cc3c(C)nn(C)c3C)CC2)n1`, for which the INHIBITION is recorded as -28.5%.

Consider `O=C(CN1CCCC1)N1CCCC(c2cc(=O)n3c(n2)CCCCC3)C1` (centres undefined), for which the INHIBITION is 18.22%.

As for `COc1cccc(CNC(=O)CN2CCCC(Cn3cncn3)C2)c1` (centres undefined), the INHIBITION is -0.76%.

The values are drawn from ChEMBL document CHEMBL4513216, “Probing the Open Global Health Chemical Diversity Library for Multistage-Active Starting Points for Next-Generation Antimalarials” (ACS Infect Dis, 2020).
